In PubChem BioAssay (NCATS):
Values joined by “and” are separate entries in the source; they are usually repeats but may differ in a detail not shown here. Equal entries are not always repeated. Unmarked numbers belong to inactive results. Inconclusive results are not listed. Active and inactive are the calls of the source. Unless noted, the call rests on the fitted dose curve; in most records, active means well fitted curve in the direction sought with a large enough effect; inconclusive means small, poorly fitted or top-dose-only effect, or another doubt; inactive means no such curve, though single readings can be large; an effect the other way counts as inactive or inconclusive.

Test system: not listed separately
Experiment: qHTS assay to identify small molecules that stimulate interleukin-8 (IL-8) secretion (AID 651758; active means well fitted activation curve with a large enough effect in the signal ratio; the % refers to the signal ratio; further: potency means the concentration at half of the fitted maximal effect; on activation: 0% is about no effect)
Details: HTRF ratio (665/615); series mostly up to 92.2 µM
Outline: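 THP-1 cells (2000/well) exposed to compound 16 h at 37 C; secreted IL-8 then detected by HTRF with cryptate- and XL665-labelled anti-IL-8 antibody pair after 1-3 h at room temperature.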

SMILES	Potency
CC(O)CO (stereo unspecified)	inactive
O=S(=O)(O)O	inactive
CC1=C(/C=C/C(C)=C/C=C/C(C)=C/CO)C(C)(C)CCC1	37.6 µM (active)
O=C(O)CCC(=O)C(=O)O	inactive
CC1=C2[C@@H]([C@H](C)CC[C@H]2/C=C(\C)C(=O)O)[C@H](O)C1	inactive
CCCCCCCC/C=C\CCCCCCCC(=O)O	inactive
IC(I)I	inactive

Test system: not listed separately
Experiment: qHTS assay for environmental chemicals that activate the Aryl hydrocarbon Receptor (AhR) signaling pathway (AID 651777); further: % of control where 0% means no effect; nearly all actives have a fitted effect of over 15% in size
Details: 1A2-DRE human hepatoma cells, luciferase, 24 h; active compounds read high
Outline: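 Human hepatoma 1A2-DRE cells, stably carrying a dioxin response element and CYP1A2 promoter driving luciferase, were exposed to compounds for 24 hr at 37 C and 5% CO2. Luciferase signal was then read after 30 min One-Glo at room temperature.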

SMILES	activation
CC(O)CO (stereo unspecified)	-1.84% and -0.0903%
O=S(=O)(O)O	-0.349% and 1.61%
CC1=CCC(C(C)(C)O)CC1 (stereo unspecified)	0.596%
CC1=C(/C=C/C(C)=C/C=C/C(C)=C/CO)C(C)(C)CCC1	1.25% and 1.27%
CC(C)=O	-1.82%
O=C(O)CCC(=O)C(=O)O	0.4%
CCOc1ccc2c(c1)C(C)=CC(C)(C)N2	3.55% and 2.98%
CC1=C2[C@@H]([C@H](C)CC[C@H]2/C=C(\C)C(=O)O)[C@H](O)C1	1.08%
CCCCC(CC)COC(=O)CC(C(=O)OCC(CC)CCCC)S(=O)(=O)O (stereo unspecified)	0.833%
CCCCCCCC/C=C\CCCCCCCC(=O)O	-1.87% and 0.641%
CC(C)(C)NC(=O)[C@@H]1C[C@@H]2CCCC[C@@H]2CN1C[C@@H](O)[C@H](Cc1ccccc1)NC(=O)[C@H](CC(N)=O)NC(=O)c1ccc2ccccc2n1	0.529%
Nc1ccn([C@H]2CS[C@@H](CO)O2)c(=O)n1	0.73%
O=C(O)CN(CCN(CC(=O)O)CC(=O)O)CC(=O)O	2.06% and 1.21%
CC1(C)C(C=C(Cl)Cl)C1C(=O)OCc1cccc(Oc2ccccc2)c1 (stereo unspecified)	-0.92% and -0.145% and 0.247%
CCCCCCCC(=O)O	0.292% and -0.546%
CCCCC/C=C\C/C=C\CCCCCCCC(=O)O	0.916% and -0.698%
IC(I)I	3.72%
Cc1ccccc1	0.0379% and -2.19%
C[C@H]1C[C@H]2[C@@H]3CCC4=CC(=O)C=C[C@]4(C)[C@@]3(F)[C@@H](O)C[C@]2(C)[C@@]1(O)C(=O)CO	-2.62%

Target: Peroxisome proliferator-activated receptor alpha (Homo sapiens) (UniProt Q07869)
Sequence (Q07869 whole entry, looked up): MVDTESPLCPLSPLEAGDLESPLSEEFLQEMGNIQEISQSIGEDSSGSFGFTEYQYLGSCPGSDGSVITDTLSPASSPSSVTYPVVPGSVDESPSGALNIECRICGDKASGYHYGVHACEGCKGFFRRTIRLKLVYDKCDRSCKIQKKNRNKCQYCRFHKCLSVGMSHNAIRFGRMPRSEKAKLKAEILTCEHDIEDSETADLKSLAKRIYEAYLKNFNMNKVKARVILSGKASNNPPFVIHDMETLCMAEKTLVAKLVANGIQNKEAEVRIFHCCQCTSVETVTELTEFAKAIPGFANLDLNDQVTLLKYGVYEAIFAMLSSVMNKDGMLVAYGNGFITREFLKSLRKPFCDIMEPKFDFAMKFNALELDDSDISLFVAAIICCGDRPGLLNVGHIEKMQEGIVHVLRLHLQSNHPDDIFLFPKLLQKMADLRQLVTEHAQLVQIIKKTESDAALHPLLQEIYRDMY
Experiment: qHTS assay for small molecule agonists of the peroxisome proliferator-activated receptor alpha (PPARalpha) signaling pathway (AID 651778); further: potency means the concentration at half of the fitted maximal effect; on max response: % of control where 0% means no effect
Details: PathHunter PPARalpha complementation, chemiluminescence, 6 h; max response: active compounds read high
Outline: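 Enzyme-fragment complementation assay in which ligand-bound PPARalpha translocates and forms an active enzyme that generates chemiluminescence. Cells were plated overnight, exposed to compound for 6 hr at 37 C, and then given detection reagent for 60 min at room temperature.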

SMILES	max response	Potency
CC(O)CO (stereo unspecified)	4.63% and -8.84%	
O=S(=O)(O)O	-1.64% and -3.82%	
CC1=CCC(C(C)(C)O)CC1 (stereo unspecified)	-2.04%	
CC1=C(/C=C/C(C)=C/C=C/C(C)=C/CO)C(C)(C)CCC1	-3.78% and -1.63%	
CC(C)=O	-7.67%	
O=C(O)CCC(=O)C(=O)O	4.88%	
CCOc1ccc2c(c1)C(C)=CC(C)(C)N2	-4.24% and -2.12%	
CC1=C2[C@@H]([C@H](C)CC[C@H]2/C=C(\C)C(=O)O)[C@H](O)C1	-2.98%	
CCCCCCCC/C=C\CCCCCCCC(=O)O		35.5 µM (active)
CCOC(C)=O	6.06%	
CC(C)(C)NC(=O)[C@@H]1C[C@@H]2CCCC[C@@H]2CN1C[C@@H](O)[C@H](Cc1ccccc1)NC(=O)[C@H](CC(N)=O)NC(=O)c1ccc2ccccc2n1	-0.457%	
O=CCCCC=O	-1.75%	
Nc1ccn([C@H]2CS[C@@H](CO)O2)c(=O)n1	-3.53%	
O=C(O)CN(CCN(CC(=O)O)CC(=O)O)CC(=O)O	2.01% and 0.29%	
CC1(C)C(C=C(Cl)Cl)C1C(=O)OCc1cccc(Oc2ccccc2)c1 (stereo unspecified)	-0.904% [middle of 4 runs]	
CCCCCCCC(=O)O	-0.533% and 5%	
CCCCC/C=C\C/C=C\CCCCCCCC(=O)O		44.7 µM (active) and 28.2 µM (active)
IC(I)I	-6.19% and -2.33%	
Cc1ccccc1	0.399% and -0.58%	
C[C@H]1C[C@H]2[C@@H]3CCC4=CC(=O)C=C[C@]4(C)[C@@]3(F)[C@@H](O)C[C@]2(C)[C@@]1(O)C(=O)CO	-0.118%	

Target: Nuclear receptor ROR-gamma (Homo sapiens) (UniProt P51449)
Sequence (P51449 whole entry, looked up): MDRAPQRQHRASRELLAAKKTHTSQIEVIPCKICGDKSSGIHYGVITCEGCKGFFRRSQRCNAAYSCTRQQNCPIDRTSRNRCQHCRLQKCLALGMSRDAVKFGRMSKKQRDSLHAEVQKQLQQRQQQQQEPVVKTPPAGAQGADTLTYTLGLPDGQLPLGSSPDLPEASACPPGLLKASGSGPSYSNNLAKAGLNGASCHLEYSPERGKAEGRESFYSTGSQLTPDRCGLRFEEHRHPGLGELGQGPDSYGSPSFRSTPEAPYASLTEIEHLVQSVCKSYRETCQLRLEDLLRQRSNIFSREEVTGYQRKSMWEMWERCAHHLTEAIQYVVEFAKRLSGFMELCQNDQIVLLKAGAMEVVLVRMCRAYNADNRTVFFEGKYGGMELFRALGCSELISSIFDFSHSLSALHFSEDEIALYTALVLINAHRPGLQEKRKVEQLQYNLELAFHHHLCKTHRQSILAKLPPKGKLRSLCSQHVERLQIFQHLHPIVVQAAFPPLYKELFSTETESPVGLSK
Experiment: qHTS assay for small molecule antagonists of the retinoid-related orphan receptor gamma (ROR-gamma) signaling pathway (AID 651802); further: on the % scale 0 is the no-effect control and ±100 the full control effect; nearly all actives have a fitted effect of over 60% in size
Details: ROR-gamma antagonist cell reporter assay; series mostly up to 92.2 µM
Outline: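 CHO cells carrying TET-inducible ROR-gamma and an ROR response element–luciferase reporter were exposed to compound, then induced with doxycycline. After 16hr at 37C, luminescence was read; lower signal indicates antagonism.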

SMILES	outcome
CC(O)CO (stereo unspecified)	inactive
CC(C)=O	inactive
O=C(O)CCC(=O)C(=O)O	inactive
CCOc1ccc2c(c1)C(C)=CC(C)(C)N2	inactive
CC1=C2[C@@H]([C@H](C)CC[C@H]2/C=C(\C)C(=O)O)[C@H](O)C1	inactive
CCOC(C)=O	inactive
Nc1ccn([C@H]2CS[C@@H](CO)O2)c(=O)n1	inactive
CCCCCCCC(=O)O	inactive
CCCCC/C=C\C/C=C\CCCCCCCC(=O)O	inactive
Cc1ccccc1	inactive
